Source: PubChem (several laboratories)
Shown are actives, neighbours in structure and some others; about 5.3% of the full set was active somewhere.
PfM18AAP inh-1: PfM18AAP enzyme inhibition. inhibition, % at 7.35 µM. 1.2% of 290,000 active. recombinant PfM18AAP, H-Glu-NHMec fluorogenic cleavage;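 active = inhibition above the campaign mean inhibition over all tested compounds plus 3 SD, cut at about 28% in these data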
ALR inh: human ALR oxidase inhibition via reduced H2O2. P55789. purified ALR, DTT oxidation, H2O2 HRP-luminol luminescence. inhibition, % (concentration not given with the values). 3.8% of 290,000 active;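 active = mean replicate inhibition above about 79%, with every replicate also reaching it, limit read from the data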
Target sequence (P55789 whole entry, looked up): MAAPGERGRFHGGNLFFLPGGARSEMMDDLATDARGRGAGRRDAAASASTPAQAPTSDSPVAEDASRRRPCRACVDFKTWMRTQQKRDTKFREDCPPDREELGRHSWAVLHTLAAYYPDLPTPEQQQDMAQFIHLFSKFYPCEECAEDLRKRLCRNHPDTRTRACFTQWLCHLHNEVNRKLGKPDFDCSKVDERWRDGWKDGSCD
SUMO Mot1 rescue: blocks SUMOylation pathway, rescuing yeast Mot1-301 growth; growth rescue, % at 18.8 µM; S. cerevisiae Mot1-301 growth rescue, ATP luminescence, 38.5C; percent above DMSO median, 100 means doubled; 1% of 320,000 active; AID 2716;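 active = every valid replicate shows activation above 250% relative to neutral control wells; inactive = the rest, any valid replicate at or below 250%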
HIF act: HIF pathway transcriptional activation | 0.32% of 300,000 active | activation, % at 7.5 µM (by protocol) | U2OS HRE-luciferase reporter, luminescence; normalized: DMSO 0%, desferrioxamine 100% | AID 1910;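 active = mean activation of at least 10% of the iron chelator positive control signal, with at least half of replicates also reaching 10%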
PfM18AAP inh-2: PfM18AAP inhibition, confirmation; shares compounds with PfM18AAP inh-1; recombinant PfM18AAP, H-Glu-NHMec fluorogenic cleavage; inhibition, % at 7.35 µM; 28% of 2,400 active; AID 2170;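 active = mean inhibition over replicate wells above the hit cutoff set for the earlier primary screen, cut at about 29% in these data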
CTSL1 counter: Cathepsin L (human) inhibition, confirmation; shares compounds with PfM18AAP inh-1; purified cathepsin L1, Z-Leu-Arg-MCA fluorescence; inhibition, % at 5.96 µM; 2,400 tested, under 10 active; AID 2178;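 active = average inhibition across replicates above the hit cutoff set in the earlier primary screen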
Large screens that a line does not name were inactive (follow-up assays come after a bar, where shown).

COc1ccc(C(=O)NCc2nnc(SCC(=O)Nc3nnc(C)s3)o2)cc1	PfM18AAP inh-1 35.0, ALR inh 99.2 | PfM18AAP inh-2 inactive | CTSL1 counter inactive
NNC(=O)CNS(=O)(=O)c1ccc([N+](=O)[O-])cc1	PfM18AAP inh-1 35 | PfM18AAP inh-2 inactive | CTSL1 counter inactive
Cc1c(Br)c(=O)oc2c(Br)c(O)c(O)cc12	PfM18AAP inh-1 39, ALR inh 98 | PfM18AAP inh-2 inactive | CTSL1 counter inactive
CN(C)c1cccc(NC(=O)Cc2ccc(F)cc2)c1	PfM18AAP inh-1 39 | PfM18AAP inh-2 inactive | CTSL1 counter inactive
Cc1cccc(CN2CCN(C(=O)CCc3nnc(C4CCCCC4)o3)CC2)c1	none
O=C(CSc1n[nH]c(-c2ccccc2)n1)c1ccc(O)c(O)c1	PfM18AAP inh-1 60, ALR inh 99 | PfM18AAP inh-2 36 | CTSL1 counter inactive
O=C(CCC1N=C2c3ccccc3N=C(SCc3ccc(F)cc3)N2C1=O)NCc1ccco1 (centres undefined)	none
